Where “and” joins values, the source holds several entries; their conditions need not be identical. Identical values can stand only once. Inconclusive results are not listed. Entries that show only a call come without a potency. Some compounds were tested as several samples or in several runs, with calls that do not always agree. Calls of active or inactive are those of the source. Calls come from the whole dose curve; as a rule, active = well fitted cell-killing curve with a large enough effect in the repeat runs; inconclusive = weak or mixed curves, or effect the other way; inactive = no such curve, though single readings can be large or run the other way.
Potency is the fitted concentration of half-maximal effect.

The nature of the assay: qHTS assay for identifying genotoxic compounds that show differential cytotoxicity against isogenic chicken DT40 cell lines with known DNA damage response pathways - wild type cell line (AID 743012). Note: nearly all actives have a fitted effect of over 60% in size. The note with it: DT40 wild type chicken cells viability, CellTiter-Glo, 40 h; series mostly up to 68.4 µM. From the text: U.S. Tox21 Program National Center for Advancing Translational Sciences [NCATS] NIH Chemical Genomics Center [NCGC] U.S. Environmental Protection Agency [EPA] National Institutes of Environmental Health Sciences [NIEHS] National Toxicology Program [NTP] U.S. Food and Drug Administration [FDA] Tox21 Assay Overview: DNA repair pathways play a critical role in cellular homeostasis by repairing DNA damage induced by endogenous processes and xenobiotics. Isogenic chicken DT40 cell lines deficient in different DNA repair pathways can be used to identify genotoxic compounds and aid in characterizing the nature of the DNA damage induced. Two DNA repair-deficient cell lines with disrupted genes, Rad54/Ku70 or Rev3, were used to screen the Tox21 10K compound library. Possible genotoxicity was based on the presence of a significant increase in cytotoxicity in one or more of the DNA repair-deficient cell lines compared to that observed in the parental DNA repair-proficient cell line. CellTiter Glo viability assay (Promega, Madison, WI) was used to measure cell viability in these cells after compound treatment. This assay includes the data from the wild type cell line.
Tox21 Assay Protocol Summary: 300 DT40 wild type cells in 5 uL/well were dispensed into white, solid-bottom 1536-well plates using a Multidrop Combi (ThermoFisher Scientific, Waltham, MA) dispenser. After the assay plates were incubated at 37 C/5% CO2 for approximately 0.5 hour, 23 nL of compounds dissolved in DMSO, positive controls or DMSO only was transferred into the assay plate by a pintool work station (Kalypsys, San Diego, CA). The assay plates were incubated at 37 C/5% CO2 for 40 hours. After 5 uL per well of CellTiter-Glo reagent was added into each well of the assay plates, the plates were incubated for 30 min at room temperature and the luminescence intensity of the plates was measured using a ViewLux (PerkinElmer, Shelton, CT) plate reader.
In general terms: In qHTS, concentration-response curves come from the screen itself.
Regarding `CC(C)(CO)COC(=O)C(C)(C)CO`, the Potency entry is “inactive”.

As to `CCCCCCCCCC(=O)O`, the Potency result is “inactive”.

On to `CC1CC(OC(=O)c2ccccc2O)CC(C)(C)C1` (stereo not given), for which the Potency entry is “inactive”.

Turning to `C=C(C)C(=O)OCC(CC)(COC(=O)C(=C)C)COC(=O)C(=C)C`, the Potency entry was “inactive”.

Turning to `CC(C)n1c(/C=C/[C@@H](O)C[C@@H](O)CC(=O)O)c(-c2ccc(F)cc2)c2ccccc21`, the Potency was 1.06 µM (active) and 6.11 µM (active).

Turning to `c1ccc2[nH]cnc2c1`, the Potency entry was “inactive”.

Turning to `NS(=O)(=O)c1cc2c(cc1Cl)NC=NS2(=O)=O`, the Potency entry was “inactive”.

Consider `CS(=O)(=O)Nc1ccc([N+](=O)[O-])cc1Oc1ccccc1`, for which the Potency result is “inactive”.

`CCCCC(CC)COC(=O)CCCCCCCC(=O)OCC(CC)CCCC` (stereo not given): the Potency entry was “inactive”.

Turning to `CCC(=O)O`, the Potency entry is “inactive”.

As for `CCc1ccccc1O`, the Potency entry is “inactive”.

In the case of `O=C(c1cc(O)c(O)c(O)c1)c1ccc(O)c(O)c1O`, the Potency is 48.4 µM (active) and 13.7 µM (active).

For the molecule `CCOC(=O)[C@H](CCc1ccccc1)N[C@@H](C)C(=O)N1Cc2ccccc2C[C@H]1C(=O)O`, the Potency result is “inactive”.

Turning to `NCc1cccc(CN)c1`, the Potency entry was “inactive”.

Regarding `CC(C)Cc1ccccc1`, the Potency result was “inactive”.

Take `Oc1ccc2ccccc2c1N=Nc1ccccc1`: the Potency entry was “inactive”.

Consider `CCOC(=O)C1OC1c1ccccc1` (stereo not given), for which the Potency entry is “inactive”.

`CCCCCCOC(C)=O`: the Potency entry is “inactive”.

For the molecule `COC(=O)c1ccccc1O`, the Potency result is “inactive”.

Consider `C=CC(=O)OCCCCCCCC(C)C`, for which the Potency result is “inactive and 48.5 µM (active)”.

On to `CCCCCCCCCCCCOCC1CO1` (stereo not given), for which the Potency entry is “inactive”.

For the molecule `CC1(C)CC(N=C=O)CC(C)(CN=C=O)C1` (stereo not given), the Potency result is “inactive”.

For the molecule `Oc1ccc2ccccc2c1`, the Potency entry was “inactive”.

For `Cn1c([N+](=O)[O-])cnc1COC(N)=O`, the Potency entry was “inactive”.

Take `Cc1cc(O)cc(C)c1Cl`: the Potency entry is “inactive”.

`CCCCOCCO`: the Potency result is “inactive”.

Take `CCCCOCCOCCOC(=O)CCCCC(=O)OCCOCCOCCCC`: the Potency result was “inactive”.

As to `ClC1=C(Cl)C(Cl)(Cl)C(Cl)=C1Cl`, the Potency entry is “inactive and 770 nM (active)”.

As for `CCCCCCC(C)(C)S`, the Potency entry was “inactive”.

As for `Cc1cc(=O)[nH]c(C(C)C)n1`, the Potency result was “inactive”.

Turning to `Cc1ccc(C)c(C)c1`, the Potency result was “inactive”.

Consider `O=C1O[C@H](CO)[C@@H](O)[C@H](O)[C@H]1O`, for which the Potency result was “inactive”.

As for `COCC(=O)O`, the Potency result is “inactive”.

Turning to `CC1(C)O[C@@H]2C[C@H]3[C@@H]4C[C@H](F)C5=CC(=O)CC[C@]5(C)[C@H]4[C@@H](O)C[C@]3(C)[C@]2(C(=O)CO)O1`, the Potency entry is “inactive”.

`COCC(C)O` (stereo not given): the Potency entry was “inactive”.

In the case of `CCCCC(CC)COC(=O)/C=C\C(=O)OCC(CC)CCCC` (stereo not given), the Potency entry is “inactive”.

For the molecule `CCCCC(CC)COC(C)=O` (stereo not given), the Potency result is “inactive”.

For the molecule `CN(C)c1ccc(C(=N)c2ccc(N(C)C)cc2)cc1`, the Potency is 5.38 µM (active) and 11.7 µM (active).

Consider `O=C1CCCCC1`, for which the Potency result was “inactive”.

In the case of `CC(C)NCC(O)COc1cccc2ccccc12` (stereo not given), the Potency entry is “inactive”.

For the origin of these results see PubChem BioAssay (Tox21).
